Experimental data: the supplement of paper PMC3898565
± gives the uncertainty stated by the source.

tested on: U87; assay: cell viability relative to vehicle control; higher = less growth inhibition (less active); settings: 10 µM; 72 h
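Note: viable cell number estimated from Alamar Blue fluorescence read at 560/90, part of a single-dose primary screen of an FDA-approved drug library.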

Row | Compound | cell viability
1 | Cc1nc2n(c(=O)c1CCN1CCC(c3noc4cc(F)ccc34)CC1)CCCC2 | 108 ± 1.7%
2 | CC(=O)SCC(Cc1ccccc1)C(=O)NCC(=O)OCc1ccccc1 (centres undefined) | 103 ± 2%
3 | C[C@]12CC[C@@H]3c4ccc(OS(=O)(=O)O)cc4CC[C@H]3[C@@H]1CCC2=O | 110.8 ± 0.43%
4 | Nc1c2c(nc3ccccc13)CCCC2 | 110 ± 18%
5 | CCc1oc2ccccc2c1C(=O)c1cc(Br)c(O)c(Br)c1 | 107.7 ± 0.81%
6 | COc1cc(C(=O)NC2CCCNC2)cc(OC)c1OC (centres undefined) | 101 ± 4.2%
7 | CC1(C)C[C@@H]1C(=O)N/C(=C\CCCCSC[C@H](N)C(=O)O)C(=O)O | 129 ± 3.1%
8 | C=CC[C@@H]1/C=C(\C)C[C@H](C)C[C@H](OC)[C@H]2O[C@@](O)(C(=O)C(=O)N3CCCC[C@H]3C(=O)O[C@H](/C(C)=C/[C@@H]3CC[C@@H](O)[C@H](OC)C3)[C@H](C)[C@@H](O)CC1=O)[C@H](C)C[C@@H]2OC | 101.8 ± 0.73%
9 | CC(C(O)c1ccc(O)cc1)N1CCC(Cc2ccccc2)CC1 (centres undefined) [Ifenprodil] | 99.5 ± 1.3%
10 | CC1CNc2c(cccc2S(=O)(=O)N[C@@H](CCCNC(=N)N)C(=O)N2CC[C@@H](C)C[C@@H]2C(=O)O)C1 (some centres undefined) | 105 ± 2.8%
11 | CCN1CC(CCN2CCOCC2)C(c2ccccc2)(c2ccccc2)C1=O (centres undefined) | 104 ± 1.3%
12 | COc1ccnc(C[S+]([O-])c2nc3cc(OC(F)F)ccc3[nH]2)c1OC (centres undefined) | 125.2 ± 1.1%
13 | C[C@@H](O)[C@H]1C(=O)N2C(C(=O)O)=C(S[C@@H]3CN[C@H](C(=O)N(C)C)C3)[C@H](C)[C@H]12 | 106.4 ± 0.79%
14 | COc1ccc(CC2c3cc(OC)c(OC)cc3CC[N+]2(C)CCC(=O)OCCCCCOC(=O)CC[N+]2(C)CCc3cc(OC)c(OC)cc3C2Cc2ccc(OC)c(OC)c2)cc1OC (centres undefined) | 110 ± 0.2%
15 | Cc1nc(=O)c2cc(CN(C)c3ccc(C(=O)N[C@@H](CCC(=O)O)C(=O)O)s3)ccc2[nH]1 | 85.4 ± 1.4%
16 | COc1cc(C(=O)NS(=O)(=O)c2ccccc2C)ccc1Cc1cn(C)c2ccc(NC(=O)OC3CCCC3)cc12 | 104 ± 1.1%
17 | C[N+]1(C)CCC(OC(=O)C(O)(c2ccccc2)C2CCCC2)C1 (centres undefined) [Glycopyrrolate] | 103 ± 1.1%
18 | O=C(CCNNC(=O)c1ccncc1)NCc1ccccc1 | 107.8 ± 0.97%
19 | CCOC(=O)C1(CCCCCCOc2ccc(Cl)cc2)CO1 (centres undefined) | 106 ± 1.7%
20 | CC1CCN(CCCC(=O)c2ccc(F)cc2)CC1 [Metylperon] | 106 ± 1.2%

Row | Compound | cell viability
21 | C#C[C@]1(O)CC[C@H]2[C@@H]3CCc4cc(O)ccc4[C@H]3CC[C@@]21C | 102 ± 2.1%
22 | C[C@@H]1C[C@H]2[C@@H]3CCC4=CC(=O)C=C[C@]4(C)[C@@]3(F)[C@@H](O)C[C@]2(C)[C@H]1C(=O)CO | 106 ± 0.2%
23 | CC(=O)O[C@@]12CO[C@@H]1C[C@H](O)[C@@]1(C)C(=O)[C@H](O)C3=C(C)[C@@H](OC(=O)[C@H](O)[C@@H](NC(=O)OC(C)(C)C)c4ccccc4)C[C@@](O)([C@@H](OC(=O)c4ccccc4)[C@H]21)C3(C)C | 45.2 ± 1.5%
24 | CO[C@H]1/C=C/O[C@@]2(C)Oc3c(C)c(O)c4c(O)c(c5c(nc6cc(C)ccn65)c4c3C2=O)NC(=O)/C(C)=C\C=C\[C@H](C)[C@H](O)[C@@H](C)[C@@H](O)[C@@H](C)[C@H](OC(C)=O)[C@@H]1C | 96.1 ± 1.3%
25 | c1ccc(-c2ccc(C(c3ccccc3)n3ccnc3)cc2)cc1 (centres undefined) | 101 ± 1.2%
26 | CN1CC(=O)N2[C@H](c3ccc4c(c3)OCO4)c3[nH]c4ccccc4c3C[C@@H]2C1=O | 107 ± 1.3%
27 | CC(=O)O[C@]1(C(C)=O)CC[C@H]2[C@@H]3C=C(C)C4=CC(=O)CC[C@]4(C)[C@H]3CC[C@@]21C | 101 ± 1.2%
28 | Clc1cccc(Cl)c1NC1=NCCN1 | 108 ± 2.8%
29 | CC(c1cc2ccccc2s1)N(O)C(N)=O (centres undefined) | 104.1 ± 1%
30 | Nc1[nH]c(=O)ncc1F | 102 ± 1.7%
31 | CCC(=O)O[C@]1(C(=O)SCF)[C@H](C)C[C@H]2[C@@H]3C[C@H](F)C4=CC(=O)C=C[C@]4(C)[C@@]3(F)[C@@H](O)C[C@@]21C | 105 ± 2.2%
32 | Cc1ncc([N+](=O)[O-])n1CC(C)O (centres undefined) [1-(2-Methyl-5-nitro-imidazol-1-yl)-propan-2-ol] | 102.9 ± 0.98%
33 | O=C(c1ccc(F)cc1)C1CCN(CCn2c(=S)[nH]c3ccccc3c2=O)CC1 [Altanserin] | 99.9 ± 2.9%
34 | COc1ccccc1N1CCN(CCCNc2cc(=O)n(C)c(=O)n2C)CC1 | 109 ± 1.7%
35 | N#Cc1ccc(C(c2ccc(C#N)cc2)n2cncn2)cc1 | 103 ± 1.3%
36 | O=C(O)Cc1ccccc1Nc1c(Cl)cccc1Cl | 105.9 ± 0.17%
37 | CN1CCN(C2=Nc3cc(F)ccc3Cc3ccccc32)CC1 [Fluperlapine] | 106 ± 3.3%
38 | CN(CCCN1c2ccccc2CCc2ccccc21)CC(=O)c1ccc(Cl)cc1 | 107 ± 2.2%
39 | CNS(=O)(=O)Cc1ccc2[nH]cc(CCN(C)C)c2c1 | 101 ± 1.5%
